Among all 48,000 compounds or so, about 13,000 (27%) showed an effect of 50% or more. This is one part of the list.
Tested on: Wolbachia pipientis
Assay: Anti-Wolbachia Cell-Based Screen
Type: functional
Set-up: scale not given: in the data most compounds retested in dose-response had high values
Settings: 5 µM

SMILES	Percent Effect [%]
CN(C1CCCC1)C(C)(C)C(=O)NCCNC(N)=O	-0.4481
O=S(=O)(NCc1ccccc1)NCc1nc(-c2ccncc2)n[nH]1	-34.55
CN(Cc1cnn(C)c1)C1CCN(c2cccc(-c3cscn3)c2)CC1	-7.204
CC(C)c1nc(CN2CCN(Cc3ccccn3)CC2)cs1	-4.826
CN1CCC(C(=O)N2CCN(Cc3cccc(Cl)c3)CC2)CC1=O (centres undefined)	1.504
CN1CC(Nc2nc3c(cnn3C(C)(C)C)c(=O)[nH]2)CCC1=O (centres undefined)	10.78
CCN1CCn2c(C)cnc2C12CCN(C(=O)NC)CC2.O=C(O)C(F)(F)F	106.5
O=C(C1CCC1)N1CCC(C(=O)N2CCC(c3ccc(F)cc3)C2)CC1 (centres undefined)	15.47
CN(CCc1ccncc1)C1CCCN(Cc2noc(C3CC3)n2)C1 (centres undefined)	107.5
Cc1ccc(CN(C)Cc2nc3c(cnn3C)c(=O)[nH]2)o1	10.6
CN1C(=O)CC(C(=O)O)C12CCN(Cc1ccc(Cl)cc1F)CC2 (centres undefined)	5.202
Cc1nonc1CN(C)Cc1cnn(-c2ccc(F)cc2)c1	116.4
CCN(Cc1ccc2c(c1)OCO2)C(=O)NCc1nc(C)cs1	-7.212
O=C(NC[C@H]1OC[C@@H](NC2CCCC2)[C@@H]1O)C1CCCC1	10.82
COc1ncccc1CN1CCn2c(C(=O)N3CCCC3)cnc2C1.O=C(O)C(F)(F)F.O=C(O)C(F)(F)F	-2.628
CC1CN(C)c2ccccc2CN1C(=O)c1ccncc1 (centres undefined)	-3.17
CC1CCN(C)c2ccccc2N1C(=O)c1ccn(C)c(=O)c1 (centres undefined)	-9.489
CCOCCOC(C)C(=O)NCc1ccc(N2CCCCC2)cc1 (centres undefined)	-8.198
Cc1ccccc1CN(CCN(C)C)Cc1ccc(S(C)(=O)=O)cc1	-5.606
Cc1cnc(C(=O)N2CCOCC2c2ccccc2)cn1 (centres undefined)	87.18
CC(C)(C)c1cc(C(=O)N2CCC(c3cnccn3)CC2)[nH]n1	96.1
CN(C)c1nccc(C2CN(S(C)(=O)=O)C2)n1	62.66
CN1CCN(C(=O)NC2CCCC2)Cc2cccnc21.O=C(O)C(F)(F)F	-7.276
COCCN1CCC2(CCN(Cc3cccs3)CC2)C1=O.O=C(O)C(F)(F)F	6.379
Cc1nn(C)c(C)c1S(=O)(=O)NCCn1ccc(-c2cccs2)n1	-20.8
COCCC1(CO)CCCN(CCCc2ccccc2)C1 (centres undefined)	-2.01
COc1ccncc1NC(=O)c1[nH]nc(C(C)C)c1Br	-9.572
CCN(CC)c1ccc(CNC(=O)c2ccccn2)cn1	19.52
CCC(CNC(=O)Cc1c(C)noc1C)N1CCCC1 (centres undefined)	6.109
